According to article PMC5540273 (PLoS ONE, 2017):
pKd: −log10 of the molar value.

Experiments:
[1] = test system: SRPK1
[2] = test system: SRPK3
[3] = test system: STK16
[4] = test system: STK33
[5] = test system: STK36
[6] = test system: TEC
[7] = test system: TESK1
[8] = test system: TXK
[9] = test system: TGFBR1
[10] = test system: TGFBR2
[11] = test system: T1, TRKC
T1 construct: gene NTRK3

[12] = test system: T2, TIE2
T2 construct: gene TEK

[13] = test system: TNNI3K
[14] = test system: T3, TRKA
T3 construct: gene NTRK1

[15] = test system: TSSK3
[16] = test system: TYK2(JH1domain-catalytic)
[17] = test system: ULK1
[18] = test system: ULK2
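Note: kd values determined as follow-up on hits from a single-replicate KINOMEscan panel screen.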

Compound Cl.O=S(=O)(c1cccc(F)c1)c1ccc(Nc2ncnc3cc(Br)sc23)cc1Cl [GSK306886] has a pKd [1] of under 5.00.
In the case of Cn1cc(-c2ccc3c(c2)CCN3C(=O)Cc2cccc(C(F)(F)F)c2)c2c(N)ncnc21 [GSK2606414], the pKd [2] was under 5.00.
With Cc1ccc(C)c(NC(=O)NCCNc2ccnc(Nc3ccc(F)cc3)n2)c1 [GSK1379878] the pKd [3] was under 5.00.
Compound c1ccc(-c2ccc3c(-c4ccnc(Nc5ccc6c(c5)OCCO6)n4)cnn3n2)cc1 [GW818941] has a pKd [3] of 6.21.
Work on Cl.Cl.c1ccc(-c2cc3ccncc3cc2OC2CCNCC2)cc1 [GSK1122999] yielded a pKd [4] of under 5.00 and a pKd [5] of under 5.00.
With CCc1nc(-c2cccc(N(C)S(=O)(=O)c3ccccc3)c2)c(-c2ccnc(Nc3ccc(N4CCN(C(C)=O)CC4)nc3)n2)s1 [GSK1645895] the pKd [5] was 7.25.
In the case of Cc1ccc(O)cc1Nc1cc(C(F)(F)F)nc2ccc(-c3ccncc3)cc12 [GW630823], the pKd [6] was under 5.00.
Cn1ccc2ncnc(Nc3ccc(Oc4cccc(Cl)c4)c(Cl)c3)c21 showed a pKd [6] of under 5.00.
For CS(=O)(=O)CCNCc1nc(-c2ccc3ncnc(Nc4ccc(OCc5cccc(F)c5)c(Cl)c4)c3c2)cs1.Cl [GW583340], the pKd [7] was under 5.00 and the pKd [8] was under 5.00.
With O=C(c1ccc(-c2cc(-c3c[nH]nc3-c3ccccn3)ccn2)cc1)N1CCCC1 [GW792479] the pKd [9] was 6.77.
FC(F)(F)c1ccc(-c2cc(-c3c[nH]nc3-c3ccccn3)ccn2)cc1 [GW599550] was tested, and the pKd [9] was 6.66.
Clc1ccc(-c2cc(-c3c[nH]nc3-c3ccccn3)ccn2)cc1 [GW681251] was tested, and the pKd [10] was 6.28 and the pKd [11] was under 5.00.
Compound CC(C)N1CCC(n2cnc(-c3ccc(F)cc3)c2-c2ccnc(N)n2)CC1 [SB-223132] has a pKd [12] of under 5.00.
O=C(Nc1ccccc1)Nc1ccc(Oc2ccc3nccn3n2)cc1 gave a pKd [13] of under 5.00.
CC(=O)Nc1n[nH]c2ncc(-c3ccccc3)cc12 [SB-548492] gave a pKd [14] of 5.60.
For CC(C)(C)OC(=O)NC1CCCN(c2cc(-c3ccc4c(N)n[nH]c4c3)nc(N)n2)C1 (centres unmarked) [GSK2286096], the pKd [15] was under 5.00.
Nc1n[nH]c2nnc(-c3ccccc3)cc12 [SB-517389] showed a pKd [15] of under 5.00.
For C[C@@H]1CCN(C(=O)CO)C[C@@H]1N(C)c1ncnc2[nH]ccc12, the pKd [16] was 6.96.
For CCCc1ccc(S(=O)(=O)NC2CCN(c3ccnc(Nc4ccc(OC)cc4)n3)C2)cc1 (centres unmarked) [GSK1379737], the pKd [17] was under 5.00.
With Fc1ccc(Nc2nccc(-c3c(-c4ccc(Cl)cc4)nn4ncccc34)n2)cc1F [GW829058] the pKd [18] was under 5.00.
